From PubChem BioAssay AID743279 (National Center for Advancing Translational Sciences (NCATS), 2014) come the findings set out here.

Screen size: about 360,000 compounds; about 17,000 (4.7%) were called active. Not shown: some 5% with an inconclusive outcome. The full list was thinned out, with actives kept by preference. Unmarked numbers belong to inactive results. Rule as the data show it: active = activity change below about -50%; inconclusive = mostly about -30% to -49%; inactive = weaker than that.
% is scaled to controls: 0 for no effect and ±100 for the full control effect.

This test in a line: qHTS for Inhibitors of Inflammasome Signaling: IL-1-beta AlphaLISA Primary Screen. The note with it: THP-1 LPS/ATP IL-1B secretion, 16 h; at 57.5 µM, hits give low values. The procedure, abridged:
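Secreted IL-1B measured by AlphaLISA bead assay after 16 h compound exposure of THP-1 cells; compounds (final up to 57.5 uM) added 1 h before LPS (250 ng/mL) and ATP (1.25 mM) stimulation; lower signal means less secretion.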
`COc1ccc(-c2cc(NC=O)c3ncc(-c4cc(OC)c(OC)c(OC)c4)n3c2)c(OC)c1`: the activity change was 39.1%. Next, `Cc1cccc(NC(=O)c2nc[nH]c2C(=O)NCC(=O)OCc2ccccc2)c1`: 5.22%; `COc1ccc(C(=O)CC(=O)c2ccc(C)cc2)c(O)c1`: -20.9%.

Turning to `O=C(NCCc1ccc(F)cc1)c1n[nH]c2ccccc12`, the activity change was 29.4%.

Take `CCCCN(C)CCNC(=O)CSCc1ccc(C)cc1`: the activity change is 16.4%. Next, `CC1=NC2(CCCc3c2no[n+]3[O-])N(O)C1(C)C` (stereo not given): 1.59%; `CCOc1ccc(N(C(=O)c2snc(C(N)=O)c2N)C(C(=O)NCC2CCCO2)c2c[nH]c3ccccc23)cc1` (stereo not given): -52.3% (active). Next, `Cc1ccc(-c2nn(-c3ccccc3)cc2C(=O)NCCCN2CCCC2=O)cc1`: 0%; `Cc1ccc2oc(=O)ccc2c1`: 12.6%; `CCOC(=O)c1sc(NC(=O)CCN2CCOCC2)c(C(=O)OCC)c1C`: 0%.

In the case of `COc1cc(OC)c(C(=O)NC2CCCCCC2)cc1OC`, the activity change was -59.1% (active). Next, `O=C(O)CSc1c2c(nc3cc(C(=O)Nc4cccc(C(F)(F)F)c4)ccc13)CCCC2`: -26.7%; `C[C@H]1COc2cc(N3CCSCC3)ccc2S(=O)(=O)N1`: 26.2%; `Cc1noc(C)c1NC(=O)N(C)C[C@@H]1Oc2cc(Br)ccc2S(=O)(=O)N([C@@H](C)CO)C[C@H]1C`: -11.1%. Next, `CN1CCN(CCCNC(=O)c2ccc(/C=C3\Oc4ccccc4N(Cc4ccc(Cl)cc4)C3=O)cc2)CC1`: -78% (active); `CC(C)CN1C(=O)CN(S(C)(=O)=O)CC1(C)C(=O)NCc1ccccc1` (stereo not given): 37.5%.

For the compound `CC1CCN(CC(O)COc2ccc(C(=O)c3ccccc3)cc2)CC1` (stereo not given), the activity change was -22.3%. In the case of `CC(=O)Nc1ccc(CNc2nc(NCCN(C)C)nc3cc(-c4ccccc4)sc23)cc1`, the activity change is -108% (active).

Turning to `Cc1nn(-c2ccccc2)c2c1C(=O)NC(=O)C(C)(C)C2`, the activity change was -17.4%. Next, `CCc1nc2ccc(C(=O)NC3CCN(Cc4ccccc4)CC3)cn2c1N(CC)CCOC`: -7.01%; `CSc1nsc(NC(=O)Nc2ccccc2)n1`: 0%; `O=C(NC1CCN(Cc2ccccc2)CC1)c1ccc(Oc2cc(Cl)cc(Cl)c2)o1`: -70.1% (active). `COc1ccc(/C=C(\NC(=O)c2ccc(OC)c(OC)c2)C(=O)NCCc2c[nH]c3ccccc23)cc1`: the activity change was -11.1%.

On to `Clc1ccc(-c2cccc3nccn23)cc1`, for which the activity change was 34.4%.

With `Cc1ccc(-c2ccnc3nc(Sc4ncc(C(F)(F)F)cc4Cl)nn23)cc1`, the activity change is -65.2% (active). As to `Cc1cc(C)nc(SCc2ccccc2C#N)n1`, the activity change is -12.7%.

Turning to `Cc1ccc2cc(CN(c3ccc(C)c(C)c3)S(C)(=O)=O)c(=O)[nH]c2c1`, the activity change was -25.8%. In the case of `CC1CCCC(NC(=O)COC(=O)c2ccccc2C(=O)N(C)C2CCCCC2)C1C` (stereo not given), the activity change is -16.9%. Consider `COc1ccc(S(=O)(=O)N2CCCCC2c2cc(C(=O)NCc3ccc(F)cc3)no2)cc1` (stereo not given), for which the activity change was -1.6%. Next, `c1ccc(C(=NNc2nc3ccccc3s2)c2ccccn2)cc1`: -21.7%. Next, `COc1ccc(-c2cc(C(=O)Nc3ccccc3O)c3ccccc3n2)cc1`: -84.2% (active); `C=C(C)C1CC=C(C)/C(=N\NC(=O)CNc2ccccc2OC)C1` (stereo not given): -1.86%; `Cc1cc(C)c(S(=O)(=O)NCC(c2ccc3c(c2)OCO3)N2CCOCC2)c(C)c1` (stereo not given): 0%.

Turning to `Cc1nc(Nc2ccccc2C)c2cnn(C)c2n1`, the activity change is 5.45%. Next, `COc1ccc(C(=O)N2CCCCC2c2cc(C(=O)Nc3ccccc3)no2)cc1` (stereo not given): -3.11%; `CC(=O)N1c2ccc(S(=O)(=O)N3CCCC(C(=O)NCc4ccc(Cl)cc4)C3)cc2CC1C` (stereo not given): -22.7%. Next, `COc1ccc(/C=C(\C#N)C(=O)NCCCn2ccnc2)cc1`: -1.26%. `O=C(NCCOc1ccccc1Cl)C(=O)Nc1ccccc1`: the activity change result is “inactive”. Next, `CCOC(=O)C1(CCOc2ccccc2)CCN(Cc2cc(OC)cc(OC)c2)CC1`: -89.9% (active); `Cc1ccc(C(=O)CSc2ccccc2C(=O)O)cc1`: 5.18%.

In the case of `COc1ccc(C(=O)COC(=O)c2ccc3ccccc3n2)cc1`, the activity change was 3.46%. Next, `COc1ccc2cc1Oc1ccc(cc1)C[C@H]1c3cc(c(OC)cc3CCN1C)Oc1c(O)c(OC)cc3c1[C@H](C2)N(C)CC3`: -107% (active); `COc1ccc(OC)c(C(=O)c2coc3ccc(OC)cc23)c1`: 5.54%. Next, `COc1ccccc1CNCc1cccs1`: 10.3%; `C/C(=N\NC(=O)c1ccccc1F)c1ccccn1`: -100% (active). Turning to `COc1ccccc1N1CCN(/N=C\C(Br)=C\c2ccccc2)CC1`, the activity change is -66.9% (active).

As to `COc1cc(OC)cc(C2=Cc3ccccc3C(CC(=O)c3ccco3)N2c2ccc(-c3cnc(OC)nc3)cc2)c1` (stereo not given), the activity change is 3.59%. Next, `CCOc1ccc(-n2c(SCC(=O)Nc3ccc(OC)cc3)nc3sc4c(c3c2=O)CCN(C)C4)cc1`: -16%. Turning to `CS(=O)(=O)N(CC(=O)N1CCCCCC1)c1cccc(Cl)c1Cl`, the activity change is -9.4%.

Consider `CCN(Cc1ccncc1)C(=S)Nc1ccccc1C`, for which the activity change was 9.34%.

As to `CCN(CC)CCCNC(=O)c1c(O)c2cc(F)cc3c2n(c1=O)C(C)CC3` (stereo not given), the activity change was 67.3%.

Consider `NC1=NC(=O)S/C1=C\c1ccc(O)cc1`, for which the activity change was -9.74%. Next, `CCOc1cc(/C=N/O)ccc1OCc1ccccc1F`: -8.72%. Next, `COc1ccc(C(CNC(=O)CSc2ccccc2)N2CCOCC2)cc1` (stereo not given): 0%. Next, `CCN(CC)CCNC(=O)c1ccc(NC(=O)c2c(F)cccc2Cl)cc1`: -73.3% (active); `COc1ccc(NC(=O)c2ccco2)cc1NC(=O)c1ccc(C#N)cc1F`: 52.7%; `OC(c1ccc(Cl)cc1)c1ncc(-c2ccc(Cl)cc2)[nH]1` (stereo not given): -2.78%.

For `O=C(CN1C(=O)NC2(CCCCCCC2)C1=O)NCc1ccc(F)cc1`, the activity change was -15.9%. Next, `NC(=O)NC(CC(=O)NNC(=O)c1ccccn1)c1ccc(Cl)cc1` (stereo not given): 99.7%; `CC(=O)c1ccc(NC(=O)c2sc3nc4n(c(=O)c3c2C)CCCCC4)cc1`: -59.8% (active).
